# Bioassay records (PubChem)
# IP6K1 inh – Primary qHTS assay for small molecule inhibitors of Inositol hexaphosphate kinase 1 (IP6K1) | Inositol hexakisphosphate kinase 1 (Homo sapiens), Q92551 | IP6K1 kinase, ADP-Glo luminescence, 2 h; active compounds read low | activity change, % (series mostly up to about 58 µM) | 0.81% of 140,000 active | AID 1645851, 2021; in the data active = activity change below about -25%
# Target sequence (Q92551 whole entry, looked up): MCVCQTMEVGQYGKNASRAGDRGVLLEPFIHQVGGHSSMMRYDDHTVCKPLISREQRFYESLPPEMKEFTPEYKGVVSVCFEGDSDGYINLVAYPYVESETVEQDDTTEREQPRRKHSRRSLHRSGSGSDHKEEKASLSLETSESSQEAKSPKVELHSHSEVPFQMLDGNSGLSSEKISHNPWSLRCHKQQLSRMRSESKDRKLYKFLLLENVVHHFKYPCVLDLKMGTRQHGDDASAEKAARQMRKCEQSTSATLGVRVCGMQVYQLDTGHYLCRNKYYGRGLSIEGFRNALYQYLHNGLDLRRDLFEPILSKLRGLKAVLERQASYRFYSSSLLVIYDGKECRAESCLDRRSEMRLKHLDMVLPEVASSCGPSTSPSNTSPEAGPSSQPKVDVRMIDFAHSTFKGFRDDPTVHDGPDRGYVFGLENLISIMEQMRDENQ
#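 ADP-Glo luminescence measures ADP made by human IP6K1 during a 2 h RT reaction with ATP/IP6 (mix at 1.3 mM/130 uM); top library doses 57.5 and 19.1 uM final.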
# KDM5B inhibitor – Primary screen for KDM5B Histone Demethylases FDH-coupled qHTS | 2.6% of 220,000 active | KDM5B demethylase, FDH-coupled NADH fluorescence (FDH is formaldehyde dehydrogenase) | Potency, µM (highest dose often 57.7 µM), most hits filed as inhibitors | AID 1347165, 2019; note: nearly all actives have a fitted effect of over 70% in size
#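 Here, H3K4me3 peptide (12.5 µM in substrate mix) is demethylated by KDM5BΔAP, 200 nM final, after 10 min compound exposure. Formaldehyde product is coupled through FDH (0.25 U/mL in mix) to NADH fluorescence; 30-min ΔRFU feeds dose-response curves.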
# HEK293 viab – GF-AFC viability counterscreen for inhibitors of alpha-synuclein gene (SNCA) expression; HEK-293-SNCA-luc viability, GF-AFC fluorescence, 24 h; Potency, µM (top dose mostly 57.1 µM), usual class: cytotoxic; 0.12% of 150,000 active; note: nearly all actives have a fitted effect of over 30% in size
#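 Cytotoxicity counterscreen: after 24 h compound treatment of genome-edited SNCA-luciferase HEK-293 cells, live-cell protease substrate GF-AFC read by fluorescence after 30 min; activity scaled between DMSO (0%) and medium-only (-100%), curves Hill-fitted.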
# SNCA expr inh – Primary qHTS assay for inhibitors of alpha-synuclein gene (SNCA) expression; HEK-293 SNCA-luciferase knock-in, luminescence, 24 h; Potency, µM (titrated, usually from 57.2 µM), hits mostly inhibitors; 0.17% of 140,000 active; note: nearly all actives have a fitted effect of over 45% in size
# Numbers stand for hits; 0 = inactive; ? = inconclusive; - = not tested or not shown; [ ] = remark or other dose. Hits are enriched below; roughly 3% of the tested compounds scored in any of these assays. Unless noted, calls come from the whole dose curve; as a rule, active = well fitted curve in the direction sought with a large enough effect; inconclusive = small, poorly fitted or top-dose-only effect, or another doubt; inactive = no such curve, though single readings can be large; an effect the other way counts as inactive or inconclusive.
SMILES,IP6K1 inh,KDM5B inhibitor,HEK293 viab,SNCA expr inh
CN(C)Cc1ccc(-c2cc3c(ccn3Cc3cccnc3)c(C3=CCOCC3)n2)cc1,0,35.5µM,0,0
O=C(c1n[nH]c2c1CCCCCC2)N1CCc2c(nc3cc(-c4ccccc4)[nH]n3c2=O)C1,0,?,0,0
C1=C/COCc2cc(ccc2OCCN2CCCC2)Nc2nccc(n2)-c2cccc(c2)COC/1,0,-,9.47µM,-
Cc1ccc(C(=O)NCc2nnc3ccc(-c4ccc(F)cc4)nn23)c(C)c1,0,?,0,0
Cc1noc(-c2nc(-c3ccc4c(c3)OCO4)no2)n1,0,?,0,0
CC1(COc2ccccc2)COc2ccc(C(=O)NCc3ccco3)cc2N1 (stereo unspecified),0,?,0,0
COc1ccc(-c2ccnc3nc(C4CC4)nn23)c(F)c1,0,25.1µM,0,?
Nc1cccn2nc(-c3ccccc3)nc12,0,28µM,0,0
COc1ccc(C2Cn3nnc(-c4nc(-c5ccccc5OC)no4)c3CO2)cc1 (stereo unspecified),0,28µM,0,0
O=C(c1cccc(Cl)c1)N1CCN(c2ccc3nnc(C4CC4)n3n2)CC1,0,-,-,-
O=C(NCC1CC1)c1cc(C2CC2)nc2onc(C3CCCNC3)c12 (stereo unspecified),0,89µM,0,0
COc1ccc2c(c1)C(C[C@H]1CN(C(=O)C3CCC3)CC[C@H]1CC(=O)O)=NCC2,0,35.5µM,0,0
Cc1ccc([S+](=O)([O-])N2CCN(c3ccc4nnc(C)n4n3)CC2)cc1,0,-,-,-
O=C(c1cc(-c2cccs2)[nH]n1)N1CCc2nc3cc[nH]n3c(=O)c2C1,0,?,0,0
CN(C)C(=O)c1ccc2c(c1)NC(C)(COc1ccc3[nH]ccc3c1)CO2 (stereo unspecified),0,0,0,0
COc1ccc(CC(=O)N2CCN(c3nccc(Nc4ccccc4Cl)n3)CC2)cc1,0,-,0,0
O=C(c1ccc2c(c1)C1(CCN(CC3CC3)C1)CN2Cc1ccccc1)N1CCOCC1 (stereo unspecified),0,?,0,0
COc1ccc(CNC(=O)c2cc3n(n2)CC(c2ccc4c(c2)OCO4)OC3)cc1OC (stereo unspecified),0,25µM,0,0
CCCc1noc(-c2ccn3c(CNC(=O)Cc4ccccc4OC)nnc3c2)n1,0,18µM,0,0
Cc1nn(-c2ccc(C(C)C)cc2)c(C)c1[C@@H]1C=C[C@@H](NCc2ccc(F)cc2)C1,0,?,?,?
COc1cccc(C(=O)N2CC(N3C(=O)c4c(c(C)nn4-c4ccccc4)C3C(C)C)C2)c1 (stereo unspecified),0,-,-,-
Cc1ccc(Cl)cc1-n1nc(-c2c(C)nc3scc(CC(=O)NCC(C)C)n3c2=O)cc1C,0,22.4µM,0,0
C=CCOc1c(OC)ccc2c1CN(Cc1ccco1)C(=O)CCN2CC(O)COc1ccc(OC)cc1 (stereo unspecified),0,-,-,-
COCc1ccc2c(c1)c(OC(C)(C)C(=O)NCCN(C)C)nn2Cc1ccccc1,0,32µM,0,0
CCn1ccnc1CNC(=O)c1cc(OC)ccc1OC1CCN(C(=O)C2CC2)CC1,0,28.2µM,0,0
SMILES,IP6K1 inh,KDM5B inhibitor,HEK293 viab,SNCA expr inh
CC1CCCN1C(=O)c1cc(-c2cnn(C(C)C)c2)nc2cc(F)ccc12 (stereo unspecified),0,28µM,0,0
COc1cccc(-c2cc(C(=O)NCc3cccnc3)c3c(c2)N(C)CCO3)c1OC,0,35µM,0,0
N#CC1CCN(C(=O)c2nc(-c3cccc(C(F)(F)F)c3)c3ccccn23)CC1,0,14µM,0,0
O=C(c1cnccn1)N1CCC2(CC1)CCC(O)(CN1CCc3ccccc31)CC2,0,-,0,0
C=CCO[C@@H]1CCN2C(=O)c3cc(-c4cc(Cl)ccc4OC)ccc3NC(=O)[C@H]12,0,?,?,?
Cc1ccc(C)c(C(=O)N[C@@H]2CN(Cc3ccccn3)C[C@H]2CN(C)C)c1,0,?,0,0
O=C(NCc1cccc(C(F)(F)F)c1)c1nc2sccn2c1-c1cccc(C(F)(F)F)c1,0,-,0,?
COc1ccc(Nc2ccnc(N3CCC(NC(=O)Cc4cccc(Cl)c4)CC3)n2)cc1,0,-,?,0
O=C(COc1ccccc1)N1CCNc2cnc(Nc3cccc(F)c3)nc2C1,0,35.5µM,0,0
COc1ccc(F)cc1-c1ccc(C=O)cc1,0,50µM,0,0
CC(=O)NC1(C)CCN(Cc2ccc(-c3cccc4ncccc34)cc2)C1 (stereo unspecified),0,40µM,0,0
CC(C)(C)OC(=O)N1CCC(NC(=O)c2nc(-c3ccccc3)c3ccccn23)CC1,0,79.4µM,0,0
COc1ccc(-c2nc(-c3nnn4c3COC(c3ccc(Cl)cc3)C4)no2)c(OC)c1 (stereo unspecified),0,?,0,0
c1cc(-c2ccc3c(c2)OCCCO3)n2nc(C3CCC3)nc2n1,0,15.8µM,0,0
CC1(COc2ccc3[nH]ccc3c2)COc2ccc(C(=O)NCc3ccco3)cc2N1 (stereo unspecified),0,?,0,0
Cc1cc(=O)[nH]c(NCCNc2nccc(-c3cccnc3)n2)n1,0,32µM,0,0
COc1ccc(Cl)cc1-c1ccc2c(c1)C(=O)N1CC[C@H](N)C[C@H]1C(=O)N2,0,?,0,0
C1=C(c2nc(-c3ccc(N4CCOCC4)cc3)cc3c2ccn3Cc2cccnc2)CCOC1,0,28.2µM,0,0
COc1ccccc1CNC(=O)c1cc2n(n1)CC(c1ccc3c(c1)OCO3)OC2 (stereo unspecified),0,25µM,0,?
CN(C)Cc1ccc2c(c1)c(OC(C)(C)C(=O)NCCN1CCOCC1)nn2Cc1ccccc1,0,22µM,0,0
Cc1ccc(Nc2ccnc(N3CCC(N[S+](=O)([O-])c4cccs4)CC3)n2)cc1,0,-,0,0
COCCNC(=O)c1ccc2c(c1)N(C)C(CC(=O)NCc1ccoc1)CO2 (stereo unspecified),0,28.2µM,0,0
CC1(COc2ccc3[nH]ccc3c2)COc2ccc(C(=O)NCc3cccs3)cc2N1 (stereo unspecified),0,39.8µM,0,?
Cn1ncc2c(C(=O)NCc3ccc(F)c(F)c3)cc(C(C)(C)C)nc21,0,-,0[12.5 µM],?
COCC(=O)N1CCN2C(=O)c3cc(-c4ccc(OC)cc4)ccc3NC(=O)[C@H]2C1,0,31.6µM,0,0
SMILES,IP6K1 inh,KDM5B inhibitor,HEK293 viab,SNCA expr inh
COc1ccc(CCC(=O)NCc2nnc3c(-c4nc(C5CC5)no4)cccn23)cc1,0,0,0,0
Fc1ccc(-n2cc(CCCCN3CCC4(CC3)OCc3ccccc34)c3ccccc32)cc1,0,-,18.9µM,-
Cc1nc(-c2ccc(F)cc2)n(CC(=O)Nc2cccc(C(F)(F)F)c2)c(=O)c1CCO,0,0,?,?
O=C(Nc1ccc(Cl)cc1Cl)c1cc2cccnn2n1,0,0,0,?
COc1ccc(CC(=O)N(C)C2CCc3nnc(C)n3CC2)cc1Cl (stereo unspecified),0,20µM,0,0
COc1ccccc1-c1cc2c(nc1-c1ccccc1)nc(C(=O)NCCN(C)C)n2C,0,32µM,0,0
COCCNC(=O)c1cc(-c2cccc(C(F)(F)F)c2)c2cccn2n1,0,-,0,0
